Source: PubChem
Jurkat NFkB inh – inhibitors of induced NF-kB luciferase reporter, primary screen, TCR NF-kB activation inhibitor project, cell-based, luminescence, uHTS; Jurkat, PMA/ionomycin-induced NF-kB luciferase reporter; 0.53% of 330,000 active; inhibition, % at 4 µM; in the data active = inhibition above about 50%
NTR1 ag – agonists of human NTR1, primary screen, imaging, U2OS cells, beta-arrestin-GFP, high content. 0.17% of 330,000 active. NTR1-U2OS beta-arrestin-GFP spot imaging, agonist mode. Neurotensin receptor type 1 (Homo sapiens), P30989. activation, % at 20 µM;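 active = activation at or above 40% of the spot to cytoplasm intensity ratio, with at least 20 cells analyzed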
Mdm2 MdmX PPI – inhibitors of human Mdm2-MdmX association, primary screen, cell-based, luminescence, split luciferase, SaOS-2, uHTS. Protein Mdm4 (Homo sapiens) + E3 ubiquitin-protein ligase Mdm2 (Homo sapiens), …. SaOS-2 split-luciferase Mdm2/MdmX complementation. inhibition, % at 8 µM. 3% of 330,000 active;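 active = inhibition of at least 50% at 8 µM in the primary screen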
Target sequence (O15151 whole entry, looked up): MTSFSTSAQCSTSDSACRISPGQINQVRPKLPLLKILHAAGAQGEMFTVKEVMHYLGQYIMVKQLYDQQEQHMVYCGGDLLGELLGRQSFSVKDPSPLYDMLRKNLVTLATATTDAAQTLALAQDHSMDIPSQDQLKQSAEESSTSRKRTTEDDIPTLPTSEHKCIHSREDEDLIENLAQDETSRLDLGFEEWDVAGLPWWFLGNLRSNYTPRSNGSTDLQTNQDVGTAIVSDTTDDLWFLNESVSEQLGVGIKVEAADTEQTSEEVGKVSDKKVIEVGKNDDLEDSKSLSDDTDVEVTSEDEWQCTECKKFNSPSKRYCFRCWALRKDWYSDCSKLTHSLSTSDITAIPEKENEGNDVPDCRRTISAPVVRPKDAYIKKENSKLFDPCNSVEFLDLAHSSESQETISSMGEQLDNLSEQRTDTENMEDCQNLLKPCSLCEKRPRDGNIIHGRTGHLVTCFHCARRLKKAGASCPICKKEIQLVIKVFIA
Target sequence (Q00987 whole entry, looked up): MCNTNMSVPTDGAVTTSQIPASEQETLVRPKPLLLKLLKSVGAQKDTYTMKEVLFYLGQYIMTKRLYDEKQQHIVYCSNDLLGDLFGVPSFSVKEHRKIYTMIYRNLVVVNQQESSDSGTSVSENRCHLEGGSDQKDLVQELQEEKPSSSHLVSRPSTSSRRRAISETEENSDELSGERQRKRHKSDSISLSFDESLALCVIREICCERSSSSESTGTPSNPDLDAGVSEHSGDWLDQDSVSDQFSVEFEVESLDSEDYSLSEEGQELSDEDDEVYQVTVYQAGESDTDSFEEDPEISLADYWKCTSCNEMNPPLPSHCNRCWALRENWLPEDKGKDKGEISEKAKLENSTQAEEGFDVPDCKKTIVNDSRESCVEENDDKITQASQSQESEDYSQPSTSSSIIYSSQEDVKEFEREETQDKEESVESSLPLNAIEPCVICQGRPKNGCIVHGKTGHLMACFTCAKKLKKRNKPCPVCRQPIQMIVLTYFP
697 NFkB inh – inhibitors of PMA/ionomycin-induced NF-kB reporter, 697 cells, primary screen, B-cell NF-kB inhibitor project, cell-based, luminescence, uHTS. inhibition, % at 4 µM. AID 435022, 2010. 0.33% of 330,000 active. 697 B-cell NF-kB luciferase reporter, 16 h; in the data active = inhibition above about 35%
A1 inh – caspase 3/7 activation in MEF A1-2A-BIM cells, primary screen, A1 inhibitor project, cell-based, luminescence, HTS; Caspase-Glo 3/7 luminescence, 3 h; percent of clofoctol response, vehicle zero; caspase activation, % (no concentration beside the values); 0.066% of 330,000 active;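 active = over half of replicate activation scores above 10%, or exactly half above 10 with the replicate mean above 10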
Beta cell apopt – inhibitors of cytokine-induced beta cell apoptosis, primary screen, luminescence. INS-1E cytokine-induced death, ATP luminescence, 48 h; percent of positive-control rescue, neutral wells zero. protection from apoptosis, % (no concentration beside the values). 0.8% of 300,000 active;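 active = Every replicate reaches about 75%, or at least half do and their mean reaches it too, limit read from the data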;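 note: higher means more ATP so stronger rescue from cytokine killing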
Jurkat NFkB conf – PMA/ionomycin-induced NF-kB reporter inhibitors, Jurkat retest, confirmation, T-cell NF-kB inhibitor project, cell-based, luminescence, single concentration; shares compounds with Jurkat NFkB inh; Jurkat NF-kB luciferase, 16 h; inhibition, % at 4 µM; 27% of 2,700 active; AID 435020, 2010;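 active = inhibition reaching about 45% at 4 µM in either replicate, limit read from the data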
697 NFkB conf – PMA/ionomycin-induced NF-kB reporter inhibitors, 697 retest, confirmation, B-cell NF-kB inhibitor project, cell-based, luminescence, single concentration. shares compounds with 697 NFkB inh. 697 B-cell NF-kB luciferase, 16 h. inhibition, % at 4 µM. 35% of 2,000 active. AID 449746, 2010; in the data active = inhibition mostly above about 28%, no sharp cut-off; inactive = mostly below about 22%
Of the large screens only hits and unclear results are named; the others gave an inactive call (follow-up assays come after a bar, where shown). Shown are actives, neighbours in structure and some others; about 3.8% of the full set was active somewhere.

COc1ccc(Cn2c(C3CC3)nc3ccc(NC(=O)C4CC4)cc3c2=O)cc1	none | Jurkat NFkB conf inactive | 697 NFkB conf inactive
CSCC[C@H](NC(=O)Cc1ccc(Cl)cc1)C(=O)N1CCC2(CC1)NCCc1[nH]cnc12	A1 inh inconclusive
N/C(=N\OC(=O)c1ccc(Cl)cc1Cl)c1ccccc1	none | Jurkat NFkB conf inactive | 697 NFkB conf inactive
Cc1cccc(/C(N)=N/OC(=O)c2ccc(Cl)cc2Cl)c1	none | Jurkat NFkB conf inactive | 697 NFkB conf inactive
CN(CC(O)COc1ccc2ccccc2c1)C1CCCCC1 (stereo not given)	none
O=C(c1ccco1)N1CCN(c2ncnc3c2[nH]c2ccc(Cl)cc23)CC1	none
FC(F)(F)c1nc(-c2ccncc2)ncc1-c1nnnn1-c1ccccc1	none
CC1CCc2nc(NC(=O)c3ccco3)sc2C1 (stereo not given)	none | 697 NFkB conf inactive
COc1ccc(OC)c(NC(=O)CS(=O)(=O)Cc2ccccc2)c1	none (no result: A1 inh, Beta cell apopt)
Cc1ccc2nc(NC(=O)c3ccccc3F)sc2c1	none (no result: Beta cell apopt) | Jurkat NFkB conf inactive | 697 NFkB conf inactive
COc1ccc(-c2cc3ccccc3s2)cc1[C@H]1[C@H]2C=CC[C@@H](C)[C@@H]2C(=O)N1Cc1ccccc1	none
CCN(CC(=O)NCc1ccc(Cl)cc1)C(=O)c1cc(S(=O)(=O)NCc2ccccc2)ccc1C	none
CC(=O)N1CCn2c3c(c4cc(C)ccc42)CCCC31 (stereo not given)	none
O=C(Nc1nc2ccc(F)cc2s1)c1cccs1	none | Jurkat NFkB conf inactive
COc1ccccc1NC(=O)C(C)OC(=O)/C(=C/c1ccccc1)NC(C)=O (stereo not given)	none
COc1ccc(C(=O)NC(=S)Nc2nc(-c3ccc(OC)c(Br)c3)cs2)cc1Br	none
Cc1c(-c2nc(-c3ccc(C(C)(C)C)cc3)no2)n(C)oc1=O	Jurkat NFkB inh 59.8 (no result: Beta cell apopt) | Jurkat NFkB conf inactive | 697 NFkB conf inactive
Cc1cc(C(=O)NC2CCCc3c2cnn3-c2ccc(C)c(C)c2)n(C)n1 (stereo not given)	Jurkat NFkB inh 62.2, 697 NFkB inh 49.4, Beta cell apopt 110.2 | Jurkat NFkB conf 79.7 | 697 NFkB conf 102.2
Cc1cc(C)cc(NC(=O)Nc2ccc3c(c2)N(C)C(=O)CS3)c1	none (no result: Beta cell apopt)
CCC(=O)Nc1ccc2nc(C3CC3)n(Cc3ccc(C(C)(C)C)cc3)c(=O)c2c1	none | Jurkat NFkB conf inactive | 697 NFkB conf inactive
O=c1c2ccccc2oc2cc(C#Cc3ccccn3)ccc12	none | Jurkat NFkB conf inactive | 697 NFkB conf inactive
CCCCCn1c(=O)[nH]c2cc(C(=O)N3CCN(Cc4ccc5c(c4)OCO5)CC3)ccc2c1=O	Jurkat NFkB inh 63.6, 697 NFkB inh 104.5 | Jurkat NFkB conf 77.2 | 697 NFkB conf 84.8
O=C(Nc1ccc2sccc2c1)c1ccc(Cl)s1	none | Jurkat NFkB conf inactive | 697 NFkB conf inactive
Cc1ccc(-n2c(SCC(=O)N3CCCc4ccccc43)nnc2-c2cccnc2)c(C)c1	none
OC(CNCc1ccncc1)c1ccccc1 (stereo not given)	none (no result: Beta cell apopt)
COc1cccc(-c2cc3onc(-c4ccccc4)c3c(=O)n2C)c1	none | Jurkat NFkB conf inactive | 697 NFkB conf inactive
COc1cc(C(C)=O)ccc1Oc1cc(NN2CCCCC2)c([N+](=O)[O-])cc1[N+](=O)[O-]	none
CCOC(=O)CSc1nc2cc3c(cc2cc1C#N)OCCO3	none | Jurkat NFkB conf inactive | 697 NFkB conf inactive
COc1ccc(S(=O)(=O)Nc2cccc3c2O[C@@H](CN(C)CC2CC2)[C@@H](C)CN([C@@H](C)CO)C3=O)cc1	none
Cc1cc(Cl)ccc1OC(C)C(=O)NN=C1CCCCCC1 (stereo not given)	none
Cc1cc(C)nc(SC2=CS(=O)(=O)c3ccccc32)n1	none
CC1=Nn2c(nnc2-c2n[nH]c3c2CCC3)SC1	none
O=C(c1ccc(CS(=O)Cc2ccccc2Cl)o1)N1CCN(c2ccccn2)CC1 (stereo not given)	none
Oc1cccc(Nc2nc(-c3ccccc3Cl)nc3ccccc23)c1	none
CCCCC1=CC2=CC(=O)C(C)(OC(=O)c3ccc(Cl)nc3)C(=O)C2=CO1 (stereo not given)	none
Cc1sc2ncnc(N3CCN(CCOc4ccc(Cl)cc4)CC3)c2c1C	Jurkat NFkB inh 57.0, 697 NFkB inh 55.6, Beta cell apopt 103.1 | Jurkat NFkB conf inactive | 697 NFkB conf 35.2
COc1ccc(N(C(=O)c2ccco2)C(C(=O)NC2CCCC2)c2ccc(N3CCOCC3)cc2)c(OC)c1 (stereo not given)	none
Cc1ccc2nc(-c3ccc(NC(=O)CCN4C(=O)c5ccccc5C4=O)cc3)sc2c1	none | Jurkat NFkB conf inactive | 697 NFkB conf inactive
COc1cccc(N=Nc2ccc3ccccc3c2O)c1	none | Jurkat NFkB conf inactive | 697 NFkB conf inactive
NC1=NC[C@H](Cc2ccc(O)cc2)N1CCc1cc(C(F)(F)F)cc(C(F)(F)F)c1	none
C[C@H](NC(=O)c1nc[nH]c1C(=O)N[C@@H](C)C(=O)OCc1ccccc1)C(=O)OCc1ccccc1	Jurkat NFkB inh 51.3, 697 NFkB inh 55.6 | Jurkat NFkB conf 85.5 | 697 NFkB conf 60.0
c1cnc2ccc(-c3ccc4ncccc4c3)cc2c1	none | Jurkat NFkB conf inactive | 697 NFkB conf inactive
O=C(CCN1C(=O)c2ccccc2C1=O)Nc1ccc(-c2nc3ccccc3s2)cc1	none | Jurkat NFkB conf inactive | 697 NFkB conf inactive
Cc1ccc(NC(=O)C(=O)c2ccc(C)cc2)cc1	none
O=C(COC(=O)C1CC1)Nc1ccc(N=Nc2ccccc2)cc1	none | Jurkat NFkB conf inactive
O=C(c1ccc(Cl)c(S(=O)(=O)N2CCOCC2)c1)N1CCc2ccccc2C1	none
COc1ccc(C(=O)C2CCCN(C(=O)c3cc(C4CC4)[nH]n3)C2)c(C)c1 (stereo not given)	none
CC(C)c1ccc(-c2nnn(CCC(=O)O)n2)cc1	Jurkat NFkB inh 60.2, 697 NFkB inh 70.5 | Jurkat NFkB conf 62.0 | 697 NFkB conf 70.0
Nc1c(-c2ccc(Cl)cc2)cnc2c(-c3ccc(F)cc3)cnn12	none | Jurkat NFkB conf inactive | 697 NFkB conf inactive
CCOc1ccc2nc(NC(=O)c3ccoc3C)sc2c1	none | Jurkat NFkB conf inactive | 697 NFkB conf inactive
CC[C@](C)(O)c1cc2ccccc2c(=O)o1	none
Cc1cc(C(=O)Nc2sc3c(c2C#N)CCC(C)C3)cs1 (stereo not given)	none | Jurkat NFkB conf inactive
CCCN(C(=O)Cc1ccc(S(=O)(=O)N2CCOCC2)s1)c1c(N)n(Cc2ccccc2)c(=O)[nH]c1=O	none
O=C(O)c1ccccc1N/N=C\c1ccnc2ccccc12	none | 697 NFkB conf inactive
